PubChem BioAssay AID1159580 (chemical genetic matrix, 2015)
The whole screen tested about 5,500 compounds, of which about 2,000 (36%) were called active. Not shown: some 18% with an inconclusive outcome. Rule as the data show it: active = normalized growth mostly below about 0.91 (no sharp cut-off); inconclusive = no clear call, values can overlap the other calls; inactive = mostly above about 0.92. Some of the results follow.

Assay: chemical genetic growth profiling, strain panel (AID 1159580);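 also: tested at 20 µM; growth read once vehicle control cultures reached saturation at 30 °C; 1 = growth at the plate median or of vehicle wells; lower values mean less growth of the strain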
Settings: S. cerevisiae deletion strains, growth OD

Measured: normalized growth

O=C(O)c1cn(-c2ccc(F)cc2)c2cc(N3CCNCC3)c(F)cc2c1=O
inactive: locus YAL021C, strain ccr4, stronger effect = lower value 0.949 | locus YAL026C, strain drs2, stronger effect = lower value 0.975 | locus YAL030W, strain snc1, stronger effect = lower value 0.964 | locus YBL061C, strain skt5, stronger effect = lower value 0.981 | locus YBR009C, strain hhf1, stronger effect = lower value 0.979 | locus YBR023C, strain chs3, stronger effect = lower value 0.966 | locus YBR171W, strain sec66, stronger effect = lower value 0.958 | locus YBR231C, strain swc5, stronger effect = lower value 0.967 | locus YBR279W, strain paf1, stronger effect = lower value 0.959 | locus YCL011C, strain gbp2, stronger effect = lower value 0.975 | locus YCL016C, strain dcc1, stronger effect = lower value 0.983 | locus YCL061C, strain MRC1, stronger effect = lower value 0.969 | locus YCL069W, strain vba3, stronger effect = lower value 0.983 | locus YCR088W, strain abp1, stronger effect = lower value 0.982 | locus YDL005C, strain med2, stronger effect = lower value 0.985 | locus YDL040C, strain nat1, stronger effect = lower value 0.979 | locus YDR001C, strain nth1, stronger effect = lower value 0.952 | locus YDR069C, strain doa4, stronger effect = lower value 0.94 | locus YDR137W, strain rgp1, stronger effect = lower value 0.921 | locus YDR159W, strain sac3, stronger effect = lower value 0.96 | locus YDR195W, strain ref2 0.921 | locus YDR297W, strain sur2, stronger effect = lower value 0.981 | locus YDR334W, strain swr1, stronger effect = lower value 0.938 | locus YDR335W, strain msn5, stronger effect = lower value 0.949 | locus YDR392W, strain spt3, stronger effect = lower value 1.02 | locus YEL003W, strain gim4, stronger effect = lower value 0.96 | locus YEL037C, strain rad23, stronger effect = lower value 0.959 | locus YEL061C, strain CIN8 (second series), stronger effect = lower value 0.97 | locus YER015W, strain faa2, stronger effect = lower value 0.983 | locus YER016W, strain bim1, stronger effect = lower value 0.967 | locus YER111C, strain swi4, stronger effect = lower value 0.967 | locus YER155C, strain BEM2 (second series), stronger effect = lower value 0.919 | locus YFR010W, strain ubp6, stronger effect = lower value 0.949 | locus YGL167C, strain pmr1, stronger effect = lower value 0.941 | locus YGL173C, strain kem1, stronger effect = lower value 0.984 | locus YGL227W, strain vid30, stronger effect = lower value 0.954 | locus YGL240W, strain doc1, stronger effect = lower value 0.944 | locus YGL253W, strain hxk2, stronger effect = lower value 0.993 | locus YHR013C, strain ard1, stronger effect = lower value 0.982 | locus YHR027C, strain rpn1, stronger effect = lower value 0.976 | locus YHR030C, strain SLT2, stronger effect = lower value 1.04 | locus YHR079C, strain IRE1, stronger effect = lower value 1.03 | locus YHR142W, strain chs7, stronger effect = lower value 1.01 | locus YJL092W, strain hpr5, stronger effect = lower value 0.974 | locus YJL095W, strain BCK1 (second series), stronger effect = lower value 0.977 | locus YJL095W, strain BCK1, stronger effect = lower value 0.976 | locus YJL115W, strain asf1, stronger effect = lower value 0.963 | locus YJL129C, strain trk1, stronger effect = lower value 0.992 | locus YJL154C, strain vps35, stronger effect = lower value 0.97 | locus YJL164C, strain tpk1, stronger effect = lower value 0.993 | locus YJL166W, strain qcr8, stronger effect = lower value 0.947 | locus YJL187C, strain SWE1, stronger effect = lower value 0.979 | locus YJR066W, strain TOR1, stronger effect = lower value 0.985 | locus YKL160W, strain elf1, stronger effect = lower value 0.989 | locus YKR026C, strain gcn3, stronger effect = lower value 0.962 | locus YKR091W, strain srl3, stronger effect = lower value 0.979 | locus YLL001W, strain dnm1, stronger effect = lower value 0.977 | locus YLL026W, stronger effect = lower value 0.967 | locus YLL041C, strain sdh2, stronger effect = lower value 0.977 | locus YLR027C, strain aat2, stronger effect = lower value 0.982 | locus YLR113W, strain HOG1, stronger effect = lower value 0.975 | locus YLR221C, strain rsa3, stronger effect = lower value 0.992 | locus YLR258W, strain gsy2, stronger effect = lower value 0.979 | locus YLR262C, strain YPT6 (second series), stronger effect = lower value 0.951 | locus YLR320W, strain mms22, stronger effect = lower value 0.981 | locus YLR342W, strain FKS1, stronger effect = lower value 0.96 | locus YLR357W, strain rsc2, stronger effect = lower value 0.958 | locus YLR370C, strain arc18, stronger effect = lower value 0.948 | locus YLR384C, strain iki3, stronger effect = lower value 0.971 | locus YML120C, strain ndi1, stronger effect = lower value 0.972 | locus YMR058W, strain fet3, stronger effect = lower value 0.968 | locus YMR125W, strain sto1, stronger effect = lower value 0.967 | locus YMR129W, stronger effect = lower value 0.997 | locus YMR205C, strain PFK2, stronger effect = lower value 0.995 | locus YMR231W, strain pep5, stronger effect = lower value 0.973 | locus YNL071W, strain lat1, stronger effect = lower value 0.991 | locus YNL183C, strain NPR1, stronger effect = lower value 0.982 | locus YNL209W, strain ssb2, stronger effect = lower value 0.972 | locus YNL248C, strain rpa49, stronger effect = lower value 1.02 | locus YNL322C, strain KRE1 (second series), stronger effect = lower value 0.966 | locus YNR049C, strain mso1, stronger effect = lower value 0.979 | locus YOR001W, strain rrp6, stronger effect = lower value 0.952 | locus YOR070C, strain gyp1, stronger effect = lower value 0.984 | locus YOR080W, strain dia2, stronger effect = lower value 0.945 | locus YOR083W, strain WHI5, stronger effect = lower value 0.987 | locus YOR106W, strain vam3, stronger effect = lower value 0.962 | locus YOR231W, strain MKK1, stronger effect = lower value 1.01 | locus YOR265W, strain rbl2, stronger effect = lower value 0.974 | locus YOR270C, strain vph1, stronger effect = lower value 0.947 | locus YOR290C, strain snf2, stronger effect = lower value 0.965 | locus YPL051W, strain arl3, stronger effect = lower value 0.955 | locus YPL078C, strain atp4, stronger effect = lower value 0.972 | locus YPL106C, strain sse1, stronger effect = lower value 0.895 | locus YPL240C, strain hsp82, stronger effect = lower value 0.996 | locus YPL256C, strain CLN2, stronger effect = lower value 1.06
